This experiment relates to PC9. Nature of the experiment: area under confluence curve of osimertinib + compound combination regimen (DTP regrowth); compare to osimertinib-only DTP control AUC of the same experiment (AUC (confluence x time, arbitrary)). The protocol:
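compare to osimertinib-only DTP control AUC of the same experiment; Long-term drug-tolerant persister (DTP) screen in EGFR-mutant NSCLC cell lines in 48-well plates. The test compound was given at one fixed dose with osimertinib, either upfront (from day 0 to the DTP stage at 10-21 days, then drug-free medium) or sequentially (osimertinib alone to the DTP stage, then the test compound). IncuCyte confluence was tracked until osimertinib-only controls regrew, and AUC was computed in Prism. AUC scale depends on experiment duration, so each row carries the same-experiment osimertinib-only DTP and DMSO control AUCs; combination activity = control minus combo AUC. Osimertinib dose not stated.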

The mark [1] stands for this setting: test compound dose 1000 nM, dosing schedule: sequential, osimertinib-only DTP control AUC in same experiment: 15001, DMSO control AUC in same experiment: 22064.
Where [2] appears, read: test compound dose 1000 nM, dosing schedule: sequential, osimertinib-only DTP control AUC in same experiment: 15044, DMSO control AUC in same experiment: 30604.
Where [3] appears, read: test compound dose 1000 nM, dosing schedule: upfront, osimertinib-only DTP control AUC in same experiment: 20672, DMSO control AUC in same experiment: 30604.
The mark [4] stands for this setting: test compound dose 1000 nM, dosing schedule: upfront, osimertinib-only DTP control AUC in same experiment: 24924, DMSO control AUC in same experiment: 22064.

Consider `Cc1nc(-c2nc(-c3ccc(OC(F)(F)F)cc3)no2)nn1Cc1cccc(N2CCC(S(C)(=O)=O)CC2)c1` + C=CC(=O)Nc1cc(Nc2nccc(-c3cn(C)c4ccccc34)n2)c(OC)cc1N(C)CCN(C)C [osimertinib], for which the “area under confluence curve” value was 9950 (test compound dose 10 nM, dosing schedule: sequential, osimertinib-only DTP control AUC in same experiment: 11178, DMSO control AUC in same experiment: 18385); 3870 (test compound dose 10 nM, dosing schedule: sequential, osimertinib-only DTP control AUC in same experiment: 12231, DMSO control AUC in same experiment: 19076); 12500 (test compound dose 10 nM, dosing schedule: upfront, osimertinib-only DTP control AUC in same experiment: 16535, DMSO control AUC in same experiment: 19076); 15300 (test compound dose 10 nM, dosing schedule: upfront, osimertinib-only DTP control AUC in same experiment: 16887, DMSO control AUC in same experiment: 18385).

For the compound `Cc1nc(Nc2ncc(C(=O)Nc3c(C)cccc3Cl)s2)cc(N2CCN(CCO)CC2)n1` [Dasatinib] + C=CC(=O)Nc1cc(Nc2nccc(-c3cn(C)c4ccccc34)n2)c(OC)cc1N(C)CCN(C)C [osimertinib], the “area under confluence curve” value was 2120 (test compound dose 30 nM, dosing schedule: sequential, osimertinib-only DTP control AUC in same experiment: 10175, DMSO control AUC in same experiment: 27958); 1440 (test compound dose 30 nM, dosing schedule: sequential, osimertinib-only DTP control AUC in same experiment: 12589, DMSO control AUC in same experiment: 28243); 1770 (test compound dose 30 nM, dosing schedule: upfront, osimertinib-only DTP control AUC in same experiment: 16088, DMSO control AUC in same experiment: 28243); 2420 (test compound dose 30 nM, dosing schedule: upfront, osimertinib-only DTP control AUC in same experiment: 16134, DMSO control AUC in same experiment: 27958).

In the case of `COc1nnc2ccc(N3CCC(c4ccc(OCCN5CCN(C)C(=O)[C@H]5C)cc4)CC3)nn12` + C=CC(=O)Nc1cc(Nc2nccc(-c3cn(C)c4ccccc34)n2)c(OC)cc1N(C)CCN(C)C [osimertinib], the “area under confluence curve” value (test compound dose 300 nM, dosing schedule: sequential, osimertinib-only DTP control AUC in same experiment: 3562, DMSO control AUC in same experiment: 31840) amounted to 2500; the “area under confluence curve” value (test compound dose 300 nM, dosing schedule: sequential, osimertinib-only DTP control AUC in same experiment: 10968, DMSO control AUC in same experiment: 21594) was determined as 7840; the “area under confluence curve” value (test compound dose 300 nM, dosing schedule: sequential, osimertinib-only DTP control AUC in same experiment: 12231, DMSO control AUC in same experiment: 19076) stood at 5480; the “area under confluence curve” value (test compound dose 300 nM, dosing schedule: sequential, osimertinib-only DTP control AUC in same experiment: 12891, DMSO control AUC in same experiment: 44384) stood at 2120; the “area under confluence curve” value (test compound dose 300 nM, dosing schedule: upfront, osimertinib-only DTP control AUC in same experiment: 16535, DMSO control AUC in same experiment: 19076) worked out at 15300; the “area under confluence curve” value (test compound dose 300 nM, dosing schedule: upfront, osimertinib-only DTP control AUC in same experiment: 16570, DMSO control AUC in same experiment: 44384) is 19700. The “area under confluence curve” value is, setting by setting: (test compound dose 300 nM, dosing schedule: upfront, osimertinib-only DTP control AUC in same experiment: 17834, DMSO control AUC in same experiment: 21594) 15800; (test compound dose 300 nM, dosing schedule: upfront, osimertinib-only DTP control AUC in same experiment: 19015, DMSO control AUC in same experiment: 31840) 27400.

Turning to `CN1CCN(CCOc2cc(OC3CCOCC3)c3c(Nc4c(Cl)ccc5c4OCO5)ncnc3c2)CC1` [Saracatinib] + C=CC(=O)Nc1cc(Nc2nccc(-c3cn(C)c4ccccc34)n2)c(OC)cc1N(C)CCN(C)C [osimertinib], the “area under confluence curve” value (test compound dose 300 nM, dosing schedule: sequential, osimertinib-only DTP control AUC in same experiment: 9267, DMSO control AUC in same experiment: 19507) came out at 4570; the “area under confluence curve” value (test compound dose 300 nM, dosing schedule: sequential, osimertinib-only DTP control AUC in same experiment: 12589, DMSO control AUC in same experiment: 28243) turned out to be 8930; the “area under confluence curve” value (test compound dose 300 nM, dosing schedule: upfront, osimertinib-only DTP control AUC in same experiment: 10534, DMSO control AUC in same experiment: 19507) worked out at 1600; the “area under confluence curve” value (test compound dose 300 nM, dosing schedule: upfront, osimertinib-only DTP control AUC in same experiment: 16088, DMSO control AUC in same experiment: 28243) is 16200.

As to `COc1ccc(CCc2nc3cc(-c4c(C)noc4C)ccc3n2C[C@H](C)N2CCOCC2)cc1Cl` + C=CC(=O)Nc1cc(Nc2nccc(-c3cn(C)c4ccccc34)n2)c(OC)cc1N(C)CCN(C)C [osimertinib], the “area under confluence curve” value reads like this: (test compound dose 1000 nM, dosing schedule: sequential, osimertinib-only DTP control AUC in same experiment: 4730, DMSO control AUC in same experiment: 72888) 6290; (test compound dose 1000 nM, dosing schedule: sequential, osimertinib-only DTP control AUC in same experiment: 9508, DMSO control AUC in same experiment: 26668) 9310; (test compound dose 1000 nM, dosing schedule: sequential, osimertinib-only DTP control AUC in same experiment: 12065, DMSO control AUC in same experiment: 48219) 13500; (test compound dose 1000 nM, dosing schedule: upfront, osimertinib-only DTP control AUC in same experiment: 8775, DMSO control AUC in same experiment: 72888) 20400; (test compound dose 1000 nM, dosing schedule: upfront, osimertinib-only DTP control AUC in same experiment: 11298, DMSO control AUC in same experiment: 26668) 10700; (test compound dose 1000 nM, dosing schedule: upfront, osimertinib-only DTP control AUC in same experiment: 22645, DMSO control AUC in same experiment: 48219) 37300.

`Cc1[nH]nc(C(F)(F)F)c1Cc1sc2c(c1C(=O)N1C[C@](C)(O)CO1)c(=O)n(C)c(=O)n2C(C)C` + C=CC(=O)Nc1cc(Nc2nccc(-c3cn(C)c4ccccc34)n2)c(OC)cc1N(C)CCN(C)C [osimertinib]: the “area under confluence curve” value runs as follows: (test compound dose 1000 nM, dosing schedule: sequential, osimertinib-only DTP control AUC in same experiment: 10725, DMSO control AUC in same experiment: 30578) 18600; (test compound dose 1000 nM, dosing schedule: upfront, osimertinib-only DTP control AUC in same experiment: 10245, DMSO control AUC in same experiment: 30578) 11200.

On to `COc1nn(C)cc1Nc1nccc(-c2c[nH]c3c(NC(=O)[C@@H](C)N4CCN(C)CC4)cccc23)n1` + C=CC(=O)Nc1cc(Nc2nccc(-c3cn(C)c4ccccc34)n2)c(OC)cc1N(C)CCN(C)C [osimertinib], for which the “area under confluence curve” value came out at 8030 (test compound dose 1000 nM, dosing schedule: sequential, osimertinib-only DTP control AUC in same experiment: 10968, DMSO control AUC in same experiment: 21594) and 15000 (test compound dose 1000 nM, dosing schedule: upfront, osimertinib-only DTP control AUC in same experiment: 17834, DMSO control AUC in same experiment: 21594).

With `C[C@@H]1COCCN1c1cc(C2([S@](C)(=N)=O)CC2)nc(-c2cc[nH]c3nccc2-3)n1` + C=CC(=O)Nc1cc(Nc2nccc(-c3cn(C)c4ccccc34)n2)c(OC)cc1N(C)CCN(C)C [osimertinib], the “area under confluence curve” value runs as follows: under setting [1], 14300; under setting [2], 12300; under setting [3], 15900; under setting [4], 16500.

Take `O=C(c1cc(Cc2n[nH]c(=O)c3ccccc23)ccc1F)N1CCN(C(=O)C2CC2)CC1` [Olaparib] + C=CC(=O)Nc1cc(Nc2nccc(-c3cn(C)c4ccccc34)n2)c(OC)cc1N(C)CCN(C)C [osimertinib]: the “area under confluence curve” value was found to be 7460 under setting [1], 12600 under setting [2], 16600 under setting [3] and 18600 under setting [4].

For `Cc1cc2ncnn2cc1Nc1ncc2c(n1)n(C1CCOCC1)c(=O)n2C` + C=CC(=O)Nc1cc(Nc2nccc(-c3cn(C)c4ccccc34)n2)c(OC)cc1N(C)CCN(C)C [osimertinib], the “area under confluence curve” value is, setting by setting: under setting [2], 10500; under setting [3], 12700.
